From PubChem BioAssay (NCATS)
Results filed as inconclusive are left out. Active and inactive are the calls of the source. Unless noted, the call rests on the fitted dose curve; in most records, active means well fitted curve in the direction sought with a large enough effect; inconclusive means small, poorly fitted or top-dose-only effect, or another doubt; inactive means no such curve, though single readings can be large; an effect the other way counts as inactive or inconclusive.

Columns and labels:
[1] = molecular target: Chromobox protein homolog 1 (Homo sapiens) (UniProt P83916); assay: qHTS Validation Assay for Inhibitors of HP1-beta Chromodomain Interactions with Methylated Histone Tails (AID 488953); further: nearly all actives have a fitted effect of over 50% in size; further: potency means the concentration at half of the fitted maximal effect
Sequence of Chromobox protein homolog 1 (Homo sapiens) (P83916 whole entry, looked up): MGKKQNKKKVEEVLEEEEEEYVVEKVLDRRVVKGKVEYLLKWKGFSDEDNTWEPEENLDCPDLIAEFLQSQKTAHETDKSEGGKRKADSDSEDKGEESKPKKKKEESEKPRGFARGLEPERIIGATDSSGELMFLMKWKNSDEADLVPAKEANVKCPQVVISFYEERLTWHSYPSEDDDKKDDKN
In short: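 Compounds pinned into a preassembled complex of HP1-beta and trimethyl-K9 histone H3(1-18) biotin peptide (50 nM each; PBS pH 7.4, 0.01% Tween-20). After 30 min, bead-based AlphaScreen detection followed.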

[2] = molecular target: Transient receptor potential cation channel subfamily V member 1 (Homo sapiens) (UniProt Q8NER1); assay: HTS Assay for Compounds that Act as Enhancers of the Vanilloid Receptor 1 (AID 488979); further: 0% is about no effect
Sequence of Transient receptor potential cation channel subfamily V member 1 (Homo sapiens) (Q8NER1 whole entry, looked up): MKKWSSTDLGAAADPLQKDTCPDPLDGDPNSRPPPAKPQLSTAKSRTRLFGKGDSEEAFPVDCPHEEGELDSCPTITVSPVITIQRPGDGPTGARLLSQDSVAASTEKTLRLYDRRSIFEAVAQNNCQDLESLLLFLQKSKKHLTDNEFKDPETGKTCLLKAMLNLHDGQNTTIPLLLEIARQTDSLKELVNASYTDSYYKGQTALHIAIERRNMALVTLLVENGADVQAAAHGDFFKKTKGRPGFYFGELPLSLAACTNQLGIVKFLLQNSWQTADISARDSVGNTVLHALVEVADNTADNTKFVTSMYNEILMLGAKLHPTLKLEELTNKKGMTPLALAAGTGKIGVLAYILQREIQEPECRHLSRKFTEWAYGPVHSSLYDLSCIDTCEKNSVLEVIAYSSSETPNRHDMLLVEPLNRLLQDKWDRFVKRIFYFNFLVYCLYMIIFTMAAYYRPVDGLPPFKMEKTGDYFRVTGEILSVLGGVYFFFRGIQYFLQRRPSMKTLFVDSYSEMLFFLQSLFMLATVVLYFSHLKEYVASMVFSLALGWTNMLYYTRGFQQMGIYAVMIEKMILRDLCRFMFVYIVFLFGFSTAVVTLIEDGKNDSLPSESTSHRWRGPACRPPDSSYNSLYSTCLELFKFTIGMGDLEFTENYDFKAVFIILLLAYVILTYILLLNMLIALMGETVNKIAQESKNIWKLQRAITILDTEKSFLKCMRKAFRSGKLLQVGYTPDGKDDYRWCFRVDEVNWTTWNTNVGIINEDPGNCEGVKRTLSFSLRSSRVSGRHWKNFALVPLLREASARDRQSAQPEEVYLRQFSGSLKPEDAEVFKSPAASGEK
In short: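 TRPV1-expressing cells loaded with Fluo-8 calcium dye; compounds added and calcium influx read kinetically for 3 min (agonist phase), then capsaicin at EC20 added and read 2 min more for enhancement. Fluorescence ex 480/em 520 nm.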

[3] = molecular target: D(1A) dopamine receptor (Homo sapiens) (UniProt P21728); assay: HTS Assay for Allosteric Agonists of the Human D1 Dopamine Receptor: Primary Screen for Agonists (AID 488981); further: potency means the concentration at half of the fitted maximal effect; on activation: 0% is about no effect
Sequence of D(1A) dopamine receptor (Homo sapiens) (P21728 whole entry, looked up): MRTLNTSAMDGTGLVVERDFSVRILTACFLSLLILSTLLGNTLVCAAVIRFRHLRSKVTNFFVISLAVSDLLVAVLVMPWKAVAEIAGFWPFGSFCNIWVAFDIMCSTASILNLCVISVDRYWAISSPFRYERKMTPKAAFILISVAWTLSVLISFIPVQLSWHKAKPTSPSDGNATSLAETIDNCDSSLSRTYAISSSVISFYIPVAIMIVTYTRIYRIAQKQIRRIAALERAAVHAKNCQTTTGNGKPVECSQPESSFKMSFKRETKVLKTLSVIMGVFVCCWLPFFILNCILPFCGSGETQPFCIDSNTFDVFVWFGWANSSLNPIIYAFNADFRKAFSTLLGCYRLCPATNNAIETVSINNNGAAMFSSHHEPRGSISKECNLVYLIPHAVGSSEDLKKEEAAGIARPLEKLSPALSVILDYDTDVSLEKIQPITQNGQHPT
In short: (§1)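 Tetracycline-induced HEK293 T-REx cells force-coupled to calcium signalling were incubated overnight at 30 C and dye-loaded at room temperature. Calcium flux over 180 s after compound addition flagged agonists; a further 180 s read after EC20 dopamine flagged potentiators.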

[4] = molecular target: D(1A) dopamine receptor (Homo sapiens) (UniProt P21728); assay: HTS Assay for Allosteric Agonists of the Human D1 Dopamine Receptor: Primary Screen for Potentiators (AID 488982); further: 0% is about no effect
In short: as §1

[5] = molecular target: D(1A) dopamine receptor (Homo sapiens) (UniProt P21728); assay: HTS Assay for Allosteric Agonists of the Human D1 Dopamine Receptor: Primary Screen for Antagonists (AID 488983);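 further: calcium flux response to an EC80 dopamine challenge measured with no-wash dye; nearly all actives have a fitted effect of over 65% in size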; further: potency means the concentration at half of the fitted maximal effect
In short: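 In this primary screen, compounds are applied to calcium-dye-loaded HEK293 T-REx cells with force-coupled D1 expression induced overnight at 30 C. An EC80 of dopamine follows the 180 s compound phase, and calcium is monitored for a further 180 s.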

[6] = Validation screen for small molecules that induce genotoxicity in human embryonic kidney (HEK293T) cells expressing luciferase-tagged ELG1 (AID 493106); further: potency means the concentration at half of the fitted maximal effect
In short: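 In this validation screen, increased ELG1-luciferase signal flags compounds causing genetic stress. HEK293T reporter cells are treated 16 hr (37 °C, 5% CO2), developed with ONE-Glo for 30 min at room temperature, and imaged on a CCD-based reader.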

[7] = molecular target: Thyrotropin-releasing hormone receptor (Homo sapiens) (UniProt P34981); assay: qHTS for Small Molecule Agonists and Allosteric Enhancers of Human TRH Receptor: Validation Screen for Agonists (AID 493127;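 active means calcium activation more than 3 SD above the typical response in the agonist read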;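 further: intracellular calcium rise by fluo-8 fluorescence before TRH EC20 addition; 0% is about no effect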); conditions: TRH receptor agonist cell assay; at 2 µM; stronger effect = higher value
Sequence of Thyrotropin-releasing hormone receptor (Homo sapiens) (P34981 whole entry, looked up): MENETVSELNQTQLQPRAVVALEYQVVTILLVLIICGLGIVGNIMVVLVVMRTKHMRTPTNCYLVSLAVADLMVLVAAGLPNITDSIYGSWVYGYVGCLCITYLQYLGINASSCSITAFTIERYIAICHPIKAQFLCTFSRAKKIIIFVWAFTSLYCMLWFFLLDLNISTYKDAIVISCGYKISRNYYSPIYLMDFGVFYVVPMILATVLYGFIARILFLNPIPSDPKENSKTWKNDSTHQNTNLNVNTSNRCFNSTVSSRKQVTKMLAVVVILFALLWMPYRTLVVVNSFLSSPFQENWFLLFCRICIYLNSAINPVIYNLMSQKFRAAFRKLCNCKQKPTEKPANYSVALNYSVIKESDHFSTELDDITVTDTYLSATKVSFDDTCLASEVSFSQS
In short: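 Kinetic fluorescence assay of agonist-induced calcium release: overnight-plated TRHR cells, room-temperature fluo-8 loading, baseline then compound addition with per-second reads.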

[8] = Nrf2 qHTS screen for inhibitors: Validation (AID 493153; active means well fitted inhibition curve with a large enough effect in the main read-out, with a control signal flat, not every such curve was filed as active); conditions: Potency: luciferase luminescence; viability change: measured here: cytotoxicity max response
In short: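 In this counterscreened reporter format, each well gives two signals: CellTiter-Fluor fluorescence for cytotoxicity and ARE-luciferase luminescence for Nrf2 function. A549 ARE_Fluc cells in 5% FBS OPTI-MEM were exposed to compound titrations for 18-24 h.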

[9] = qHTS for Inhibitors of Cell Surface uPA Generation: Validation Assay (AID 493164);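 further: RAW 264.7 macrophage cells exposed to compound for 18 h; 0% is about no effect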
In short: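 Compounds are titrated over seven points (2.45 nM–38.3 uM final) onto pre-plated RAW 264.7 cells and incubated for 18 h. Retained intracellular ATP, measured with ATP-Lite, indicates blocked lethal factor entry.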

[10] = molecular target: Galactokinase (Homo sapiens) (UniProt P51570); assay: qHTS Validation Assay for Inhibitors of Human Galactokinase (GALK) (AID 493189); further: 0% is about no effect
Sequence of Galactokinase (Homo sapiens) (P51570 whole entry, looked up): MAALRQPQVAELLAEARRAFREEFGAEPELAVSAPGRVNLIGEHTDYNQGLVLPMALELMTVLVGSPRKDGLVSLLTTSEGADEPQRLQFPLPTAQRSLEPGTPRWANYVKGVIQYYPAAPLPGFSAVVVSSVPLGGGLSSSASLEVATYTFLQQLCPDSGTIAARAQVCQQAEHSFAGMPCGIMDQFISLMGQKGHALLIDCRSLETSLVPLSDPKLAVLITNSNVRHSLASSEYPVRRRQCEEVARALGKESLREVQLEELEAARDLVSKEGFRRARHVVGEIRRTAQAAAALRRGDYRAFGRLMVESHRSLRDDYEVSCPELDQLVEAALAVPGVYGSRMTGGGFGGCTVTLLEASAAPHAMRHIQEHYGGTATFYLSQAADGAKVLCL
In short: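 GALK (5 nM) with 35 uM ATP and 100 uM galactose in HEPES pH 8.0 with MgCl2, NaCl, DTT and BSA. Reaction ran 1 h at room temperature. Residual ATP read by Kinase-Glo Plus luminescence.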

[11] = Validation screen for small molecules that induce DNA re-replication in SW480 colon adenocarcinoma cells (AID 504364); further: 0% is about no effect
In short: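 Hoechst-stained SW480 nuclei, imaged at 405 nm excitation after 48 hr compound exposure, were counted for elevated DNA content as the re-replication signal.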

[12] = molecular target: Peptidyl-prolyl cis-trans isomerase NIMA-interacting 1 (Homo sapiens) (UniProt Q13526); assay: qHTS Validation Assay to Find Inhibitors of Pin1 (AID 504536; active means well fitted inhibition curve with a large enough effect in the polarisation, with a control signal flat, not every such curve was filed as active; the % refers to the polarisation;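 further: 0% = full Pin1 enzyme wells and -100% = no-enzyme wells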)
Sequence of Peptidyl-prolyl cis-trans isomerase NIMA-interacting 1 (Homo sapiens) (Q13526 whole entry, looked up): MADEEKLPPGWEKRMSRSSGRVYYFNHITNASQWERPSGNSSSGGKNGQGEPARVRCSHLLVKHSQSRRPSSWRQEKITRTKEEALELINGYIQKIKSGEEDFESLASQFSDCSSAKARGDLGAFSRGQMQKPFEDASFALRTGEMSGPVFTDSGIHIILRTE
In short: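 Fluorescence polarization competition: compounds (titration) displace HiFluor-488-labeled Pin1-1b peptide from Pin1 (0.3 uM final) in pH 7.5 HEPES buffer with DTT, 10 min at room temperature; %Activity normalized to no-enzyme wells, curves fitted.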

[13] = molecular target: Phosphoglycerate kinase, glycosomal (Trypanosoma brucei brucei) (UniProt P07378); assay: qHTS Validation Assay to Find Inhibitors of Phosphoglycerate Kinase (AID 504547);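 further: control wells lack PGK and mark full inhibition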
Sequence of Phosphoglycerate kinase, glycosomal (Trypanosoma brucei brucei) (P07378 whole entry, looked up): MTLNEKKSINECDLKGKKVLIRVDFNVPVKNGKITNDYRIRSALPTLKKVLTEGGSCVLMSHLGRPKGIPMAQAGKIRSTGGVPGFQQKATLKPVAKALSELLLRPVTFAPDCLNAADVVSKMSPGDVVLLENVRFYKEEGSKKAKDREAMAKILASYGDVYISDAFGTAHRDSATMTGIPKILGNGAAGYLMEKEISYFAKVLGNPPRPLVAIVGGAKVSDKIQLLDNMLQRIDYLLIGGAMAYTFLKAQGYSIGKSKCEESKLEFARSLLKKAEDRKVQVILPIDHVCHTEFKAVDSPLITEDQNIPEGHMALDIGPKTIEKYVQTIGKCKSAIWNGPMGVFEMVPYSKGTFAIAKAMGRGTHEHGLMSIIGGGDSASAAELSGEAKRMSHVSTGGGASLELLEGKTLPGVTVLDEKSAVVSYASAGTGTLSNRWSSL
In short: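 In TEA buffer (100mM, pH 7.6) containing 5mM MgCl2 and 0.01% Tween-20, the GAPDH-coupled PGK reaction proceeded for 60 minutes at room temperature before a single luminescence reading using Kinase-Glo Plus.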

[14] = molecular target: phosphoglycerate mutase (Leishmania major) (UniProt Q4Q090); assay: qHTS Validation Assay to Find Inhibitors of Phosphoglycerate Mutase (AID 504548); conditions: Potency: inhibition qHTS;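 further: end-point luminescence from Kinase-GloPlus after the PGAM reaction; series mostly up to about 58 µM; on the % scale 0 is the no-effect control and ±100 the full control effect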
Sequence of phosphoglycerate mutase (Leishmania major) (Q4Q090 1-553): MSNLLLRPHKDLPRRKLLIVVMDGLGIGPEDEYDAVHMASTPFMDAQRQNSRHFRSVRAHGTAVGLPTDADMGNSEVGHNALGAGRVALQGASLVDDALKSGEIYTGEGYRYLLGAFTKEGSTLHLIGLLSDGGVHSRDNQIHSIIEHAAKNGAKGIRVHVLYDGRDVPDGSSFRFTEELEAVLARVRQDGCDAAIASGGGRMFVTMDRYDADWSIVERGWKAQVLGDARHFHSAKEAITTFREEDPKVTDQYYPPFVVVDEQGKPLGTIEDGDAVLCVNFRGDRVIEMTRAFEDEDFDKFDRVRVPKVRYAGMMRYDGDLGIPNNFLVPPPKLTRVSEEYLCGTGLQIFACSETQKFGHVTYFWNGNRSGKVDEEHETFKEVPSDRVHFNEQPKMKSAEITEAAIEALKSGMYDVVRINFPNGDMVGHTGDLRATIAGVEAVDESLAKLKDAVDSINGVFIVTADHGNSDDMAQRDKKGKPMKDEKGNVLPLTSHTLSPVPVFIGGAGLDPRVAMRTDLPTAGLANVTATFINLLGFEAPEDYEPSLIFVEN
In short: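 L. major PGAM (1.25nM final) was added to substrate buffer and pinned compound, incubated 45 minutes at room temperature, then Kinase-GloPlus added; luminescence read after 10 minutes. Buffer: 100 mM TEA pH 7.6, 5 mM MgCl2, 0.01% Tween-20.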

[15] = Inducers of the Endoplasmic Reticulum Stress Response (ERSR) in human glioma: Validation (AID 504836); further: 0% is about no effect
In short: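 Stably transfected U87-MG human glioma cells carrying a GRP78-based luminescent sensor were seeded at 1000 cells/well, pin-dosed with compounds and incubated 16 h. Luciferase reagent was then added, and end-point luminescence was read after 10 min at room temperature.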

[16] = molecular target: Methanococcus maripaludis chaperonin (MmCpn) (UniProt Q6LX38); assay: High-Throughput Screening for Modulators of Cytosolic Chaperonin Activity: MmCpn Primary Screen (AID 488978);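 further: 50 nM MmCpn enzyme hydrolysing 30 µM ATP at 37 °C; 0% is about no effect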
Sequence of Methanococcus maripaludis chaperonin (MmCpn) (Q6LX38 1-543): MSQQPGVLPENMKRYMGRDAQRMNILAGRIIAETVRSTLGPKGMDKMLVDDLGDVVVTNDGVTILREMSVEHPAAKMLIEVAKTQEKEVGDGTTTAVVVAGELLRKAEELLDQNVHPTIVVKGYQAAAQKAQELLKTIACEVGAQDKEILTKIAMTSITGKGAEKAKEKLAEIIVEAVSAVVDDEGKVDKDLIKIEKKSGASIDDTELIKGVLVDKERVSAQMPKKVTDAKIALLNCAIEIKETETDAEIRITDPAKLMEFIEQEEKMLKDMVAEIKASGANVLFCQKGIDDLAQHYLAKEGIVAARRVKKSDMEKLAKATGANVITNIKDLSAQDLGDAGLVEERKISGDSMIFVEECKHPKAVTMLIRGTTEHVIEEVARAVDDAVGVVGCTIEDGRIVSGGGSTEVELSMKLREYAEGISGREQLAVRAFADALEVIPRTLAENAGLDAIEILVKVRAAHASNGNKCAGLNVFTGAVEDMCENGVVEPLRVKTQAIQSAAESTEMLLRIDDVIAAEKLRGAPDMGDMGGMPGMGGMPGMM
In short: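 MmCpn at 50 nM final was preincubated 5 min at RT with compound. ATP was then added at 30 uM final for 10 min at 37 C. ADP formed was detected by Transcreener HTRF (665/590 nm).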

[17] = molecular target: ATPase family AAA domain-containing protein 5 (Homo sapiens) (UniProt Q96QE3); assay: Validation screen for small molecules that inhibit ELG1-dependent DNA repair in human embryonic kidney (HEK293T) cells expressing luciferase-tagged ELG1 (AID 493107); further: nearly all actives have a fitted effect of over 70% in size; further: potency means the concentration at half of the fitted maximal effect
In short: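 Compounds reducing 5-fluorouridine-driven ELG1-luciferase signal in HEK293T cells were scored; exposure lasted 16 hr at 37 °C with luminescence detected via ONE-Glo.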

[18] = molecular target: Thyrotropin receptor (Homo sapiens) (UniProt P16473); assay: qHTS Assay for Antagonists of the Thyroid Stimulating Hormone Receptor (AID 488980); further: series mostly up to about 58 µM; 0% is about no effect
Sequence of Thyrotropin receptor (Homo sapiens) (P16473 whole entry, looked up): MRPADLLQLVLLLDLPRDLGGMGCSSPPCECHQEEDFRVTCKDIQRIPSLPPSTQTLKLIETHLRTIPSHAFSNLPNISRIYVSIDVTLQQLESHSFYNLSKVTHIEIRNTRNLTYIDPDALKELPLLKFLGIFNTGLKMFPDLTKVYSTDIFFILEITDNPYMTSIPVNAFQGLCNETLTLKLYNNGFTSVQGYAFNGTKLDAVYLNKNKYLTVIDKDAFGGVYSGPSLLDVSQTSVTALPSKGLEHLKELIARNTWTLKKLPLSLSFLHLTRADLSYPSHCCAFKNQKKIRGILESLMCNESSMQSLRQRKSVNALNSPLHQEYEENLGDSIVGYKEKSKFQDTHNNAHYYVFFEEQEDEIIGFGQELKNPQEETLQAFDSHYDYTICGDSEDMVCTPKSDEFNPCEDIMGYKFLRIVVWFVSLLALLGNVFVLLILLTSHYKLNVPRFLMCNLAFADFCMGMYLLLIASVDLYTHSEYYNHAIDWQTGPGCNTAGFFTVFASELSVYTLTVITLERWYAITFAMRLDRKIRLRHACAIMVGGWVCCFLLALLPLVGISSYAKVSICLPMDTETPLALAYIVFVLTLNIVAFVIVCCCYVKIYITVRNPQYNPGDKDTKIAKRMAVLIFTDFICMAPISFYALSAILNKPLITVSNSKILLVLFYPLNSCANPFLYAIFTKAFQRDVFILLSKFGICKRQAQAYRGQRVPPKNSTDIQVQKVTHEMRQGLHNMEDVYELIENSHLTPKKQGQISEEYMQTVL
In short: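 TSHR-transfected HEK293 cells (2000/well) in HEPES-buffered HBSS with 70 uM RO 20-1724 were stimulated with 4 nM TSH (EC80, final) in the presence of compound. cAMP was measured by HTRF competition after lysis and 30 min at RT.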

[19] = molecular target: ATP-dependent 6-phosphofructokinase (Trypanosoma brucei brucei) (UniProt O15648); assay: qHTS Assay to Find Inhibitors of T. brucei phosphofructokinase: hit validation (AID 492961);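 further: luminescence reports ADP formed as PFK phosphorylates fructose-6-phosphate with ATP; series mostly up to about 51 µM; on the % scale 0 is the no-effect control and ±100 the full control effect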
In short: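 Percent activity derived from corrected luminescence, normalized between 0x and 1x enzyme controls, then fitted to concentration-response curves. Conditions: 1.25 nM PFK, 0.1 mM ATP, 0.5 mM F6P, 45 min RT.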

[20] = molecular target: Tyrosyl-DNA phosphodiesterase 1 (Homo sapiens) (UniProt Q9NUW8); assay: Confirmation Assay for Inhibitors of Tyrosyl-DNA Phosphodiesterase (TDP1) (AID 489007); conditions: recombinant human TDP1 enzymatic activity, dose-response; further: potency means the concentration at half of the fitted maximal effect; nearly all actives have a fitted effect of over 40% in size
In short: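 Loss of AlphaScreen signal reports Tdp1 cleavage of a dual-labelled DNA substrate. Conditions: 1 nM E. coli-derived enzyme, 15 nM substrate, 15 min compound preincubation, 5 min reaction, 10 min bead incubation, all at room temperature.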

C[C@@H]1O[C@H](C[N+](C)(C)C)CS1
inactive: Potency [1] | outcome [2] | Potency [3] | Potency [4] | Potency [5] | Potency [6] | activation [7] 11.2% | Potency [8] | outcome [9] | outcome [10] | Potency [11] | Potency [12] | Potency [13] | Potency [14] | outcome [15]
8.63%: viability change [8]

O=[N+]([O-])/C=C/c1ccc2c(c1)OCO2
inactive: outcome [16] | Potency [3] | Potency [4] | Potency [6] | outcome [9] | Potency [12] | Potency [13] | Potency [14]
active: Potency [1] 14.1 µM | Potency [17] 20.6 µM

C=CCN1CCc2cccc3c2[C@H]1Cc1ccc(O)c(O)c1-3
1.3%: viability change [8]
inactive: outcome [16] | Potency [4] | Potency [6] | Potency [8] | outcome [9] | Potency [12] | Potency [13] | outcome [15]
active: Potency [1] 44.7 µM | Potency [3] 0.794 µM | Potency [5] 0.398 µM

Clc1cc(I)cc(Cl)c1NC1=NCCN1
inactive: Potency [1] | outcome [2] | outcome [18] | Potency [3] | Potency [4] | Potency [5] | Potency [6] | Potency [17] | activation [7] 1.69% | Potency [8] | outcome [9] | outcome [10] | Potency [12] | Potency [13] | Potency [14] | outcome [15]
9.07%: viability change [8]

CCCCCCCCCCCCCC(=O)O[C@@H]1[C@@H](C)[C@@]2(O)[C@@H](C=C(CO)C[C@@]3(O)C(=O)C(C)=C[C@@H]23)C2C(C)(C)[C@@]21OC(C)=O (some centres not stated)
active: Potency [6] 0.0041 µM
-19.6%: viability change [8]
inactive: Potency [1] | outcome [16] | outcome [2] | Potency [3] | Potency [4] | Potency [5] | activation [7] 0.75% | Potency [8] | outcome [10] | Potency [12] | Potency [13] | Potency [14]

C=CCN(C1=NCCN1)c1c(Cl)cccc1Cl
inactive: Potency [1] | outcome [16] | Potency [3] | Potency [4] | Potency [5] | Potency [19] | Potency [6] | Potency [17] | Potency [8] | outcome [9] | Potency [12] | Potency [13] | Potency [14] | outcome [15]
-5.34%: viability change [8]

CCCN1CCc2cc(O)cc3c2[C@H]1Cc1ccc(O)c(O)c1-3
active: Potency [1] 1.34 µM | Potency [5] 0.631 µM
inactive: outcome [16] | Potency [3] | Potency [6] | Potency [17] | Potency [8] | outcome [9] | Potency [12] | Potency [13]
-6.67%: viability change [8]

Oc1ccc2c3c1O[C@H]1c4oc5ccccc5c4C[C@@]4(O)C(C2)N(CC2CC2)CCC314 (some centres not stated)
-2.78%: viability change [8]
inactive: Potency [1] | outcome [16] | outcome [2] | Potency [3] | Potency [4] | Potency [5] | Potency [6] | Potency [17] | activation [7] 1.94% | Potency [8] | outcome [9] | outcome [10] | Potency [12] | Potency [13] | Potency [14] | outcome [15]

CCCn1c(C)c(C(=O)c2ccc3ccccc3c2)c2ccccc21
inactive: Potency [1] | outcome [2] | outcome [18] | Potency [3] | Potency [4] | Potency [5] | Potency [6] | activation [7] -5.69% | outcome [9] | outcome [10] | Potency [12] | Potency [13] | Potency [14] | outcome [15]

O=C(O)c1cc[c]([Hg][Cl])cc1
-2.02%: viability change [8]
active: Potency [1] 39.8 µM | Potency [20] 56.2 µM
inactive: outcome [2] | outcome [18] | Potency [3] | Potency [4] | Potency [5] | Potency [6] | activation [7] 1.5% | Potency [8] | outcome [9] | outcome [10] | Potency [11] | Potency [12] | Potency [13] | outcome [15]

NC(N)=Nc1ccc2[nH]c3c(c2c1)C[C@@]1(O)[C@H]2Cc4ccc(O)c5c4[C@@]1(CCN2CC1CC1)[C@H]3O5
inactive: outcome [2] | outcome [18] | Potency [3] | Potency [4] | Potency [5] | Potency [6] | activation [7] 0.188% | Potency [8] | outcome [9] | outcome [10] | Potency [11] | Potency [12] | Potency [13] | Potency [14]
4.74%: viability change [8]
active: Potency [1] 28.2 µM

C[N+]1(C)CCOC(O)(c2ccc(-c3ccc(C4(O)C[N+](C)(C)CCO4)cc3)cc2)C1 (configuration not stated)
-1.71%: viability change [8]
inactive: Potency [1] | outcome [2] | outcome [18] | Potency [3] | Potency [4] | Potency [5] | Potency [6] | Potency [17] | activation [7] 1.19% | Potency [8] | outcome [9] | outcome [10] | Potency [11] | Potency [12] | Potency [13] | Potency [14] | outcome [15]

CO[C@H]1CC=C2CCN3CCC4=C(CC(=O)OC4)[C@]23C1
-2.68%: viability change [8]
inactive: Potency [1] | outcome [16] | outcome [2] | Potency [3] | Potency [4] | Potency [5] | Potency [6] | Potency [17] | Potency [8] | outcome [9] | outcome [10] | Potency [11] | Potency [12] | Potency [13] | Potency [14]

N[C@@H](Cn1ccc(=O)[nH]c1=O)C(=O)O
inactive: Potency [1] | outcome [16] | Potency [3] | Potency [4] | Potency [5] | Potency [6] | Potency [17] | Potency [8] | outcome [9] | Potency [12] | Potency [13] | Potency [14]
2.76%: viability change [8]

NCCc1ccc(S(=O)(=O)F)cc1
-2.23%: viability change [8]
inactive: Potency [1] | outcome [16] | outcome [2] | Potency [3] | Potency [4] | Potency [5] | Potency [6] | activation [7] 1.25% | Potency [8] | outcome [9] | outcome [10] | Potency [12] | Potency [13] | Potency [14] | outcome [15]
